{"source": "PubChem BioAssay (EPA / NIEHS)", "note": "Results filed as inconclusive are left out. Calls of active or inactive are those of the source. Rule for the calls: active = hit-call score of the fitted dose curve at least 0.9, where 1 is the maximum; inconclusive = response in the unintended direction; inactive = score below 0.9."}
{"system": "Sodium/Iodide Symporter (NIS), SLC5A5 (gene 6528)", "test": "CPHEA_Stoker_NIS_Inhibition_RAIU: CPHEA's Radioactive Iodide Uptake (RAIU) Assay for Sodium/Iodide Symporter (NIS) Inhibition, Stoker and Laws Labs (AID 2283841)", "protocol": "CPHEA_Stoker_NIS is a cell-based, single-readout assay that uses hNIS-HEK293T-EPA, a novel human kidney cell line expressing human NIS, with measurements taken at 2 hours after chemical dosing in a 96-well plate. This radioactive iodide uptake (RAIU) assay is used to identify inhibitors of NIS-mediated iodide uptake. A parallel cytoxicity assay (Cell Titer Glo, Promega) was also run in the same cell line.CPHEA_Stoker_NIS_Inhibition_RAIU is one of 2 assay components measured from the CPHEA_Stoker_NIS assay. It is designed to make measurements of radioactive substrate uptake to understand transporter function, as detected with 125-i signals by MicroBeta radioactivity plate reader technology.Data from the assay component CPHEA_Stoker_NIS_Inhibition_RAIU was analyzed at the endpoint, CPHEA_Stoker_NIS_Inhibition_RAIU, in the positive analysis fitting direction relative to DMSO as the negative control and baseline of activity. Measures of radioactive substrate uptake for loss-of-signal activity can be used to understand the effects on transporter function at the pathway level as they relate to the sodium-iodide symporter, gene SLC5A5. To generalize the intended target to other relatable targets, this assay endpoint is annotated to the transporter intended target family, where the subfamily is sodium-iodide symporter (NIS).\nhNIS-HEK293T-EPA cells were seeded with a MultiFlo FX dispenser (BioTek, Winooski, VT) into ScintiPlate-96 microplates (Perkin Elmer, Waltham, MA) at a density of 4.0x10^4 cells per well in 200uL growth media and incubated for 40 hours before experimentation. On day of the assay, carrier-free 125I (Perkin-Elmer, Waltham, MA; specific activity: 17.4Ci/mg) was diluted with Hanks' balanced salt solution (Sigma, St. Louis, MO) supplemented with 10mM HEPES (uptake buffer; pH 7.4) at 5uCi/mL (288pg 125I/mL uptake buffer; 2.30nM). The assay was initiated by washing cells twice with 200uL uptake buffer using a 96-well Tecan HydroSpeed plate washer (Tecan, Mannedorf, Switzerland). Uptake buffer (59.7uL) was then added back to each well. Chemical samples (350nL at 200X) were administered using the HDR tool as previously described to achieve a 1X chemical/0.5% final DMSO concentration with subsequent addition of 10uL of 125I dilution (final [125I]: 329pM; 2.88pg/well) for a final reaction volume of 70uL/well. Cells were incubated at room temperature for 2 hours and then washed twice with 200uL ice cold uptake buffer. All uptake buffer was aspirated from wells, plates were sealed, and read on a MicroBeta2 plate reader (Perkin Elmer, Waltham, MA) using a detection protocol to measure CPM corresponding to intracellular 125I concentration. Each chemical concentration (0.001, 0.01, 0.1, 1.0, 10, and 100uM) was assayed in triplicate with three independent biological replicate plates (3 sequential cell passages). Additionally, a concentration response of NaClO4 (0.001, 0.01, 0.1, 1.0, 10, and 100uM) served as a positive control inhibition curve on each RAIU assay plate. DMSO control wells were assayed on each plate as a measure of maximum iodide uptake for normalization and determination of intra- and inter-assay variation. (Toxicol In Vitro, 2017, 40:66-78)."}
{"molecule": "CC1(C)CON(Cc2ccccc2Cl)C1=O", "outcome": "inactive"}
{"molecule": "CC(C)Oc1cccc(NC(=O)c2ccccc2C(F)(F)F)c1", "outcome": "inactive"}
{"molecule": "CC1(C)C(C=C(Cl)Cl)C1C(=O)OC(C#N)c1cccc(Oc2ccccc2)c1", "note": "(stereo unspecified)", "outcome": "inactive"}
{"molecule": "Cc1ccc(N=CN(C)C=Nc2ccc(C)cc2C)c(C)c1", "outcome": "inactive"}
{"molecule": "CO/N=C(/C1=NOCCO1)c1ccccc1Oc1ncnc(Oc2ccccc2Cl)c1F", "AC50": "9.92 µM (active)"}
{"molecule": "CC1(C)C(C(=O)OC(C#N)c2cccc(Oc3ccccc3)c2)C1(C)C", "note": "(stereo unspecified)", "outcome": "inactive"}
{"molecule": "CCCCC(O)(Cn1cncn1)c1ccc(Cl)cc1Cl", "note": "(stereo unspecified)", "outcome": "inactive"}
{"molecule": "CCOC(=O)C(C)OC(=O)c1cc(Oc2ccc(C(F)(F)F)cc2Cl)ccc1[N+](=O)[O-]", "note": "(stereo unspecified)", "outcome": "inactive"}
{"molecule": "C=CCOC(=O)C(C)(C)OC(=O)c1cc(-n2c(=O)cc(C(F)(F)F)n(C)c2=O)ccc1Cl", "outcome": "inactive"}
{"molecule": "CCOP(=S)(OCC)Oc1nc(Cl)n(C(C)C)n1", "outcome": "inactive"}
{"molecule": "Nc1c(Cl)c(Cl)nc(C(=O)O)c1Cl", "outcome": "inactive"}
{"molecule": "COC(=O)c1c(C(F)F)nc(C(F)(F)F)c(C2=NCCS2)c1CC(C)C", "outcome": "inactive"}
{"molecule": "COP(=S)(OC)SCn1nnc2ccccc2c1=O", "outcome": "inactive"}
{"molecule": "CSC(=O)c1c(C(F)F)nc(C(F)(F)F)c(C(=O)SC)c1CC(C)C", "outcome": "inactive"}
{"molecule": "CCOc1cc(C(C)(C)C)ccc1C1COC(c2c(F)cccc2F)=N1", "note": "(stereo unspecified)", "AC50": "1.21 µM (active)"}
{"molecule": "O=C(Nc1ccccc1-c1ccc(Cl)cc1)c1cccnc1Cl", "outcome": "inactive"}
{"molecule": "CCN(CC)C(=O)C(C)Oc1cccc2ccccc12", "note": "(stereo unspecified)", "outcome": "inactive"}
{"molecule": "COP(=S)(OC)Oc1ccc([N+](=O)[O-])c(C)c1", "outcome": "inactive"}
{"molecule": "CCOP(=O)(OCC)Oc1nc(Cl)c(Cl)cc1Cl", "outcome": "inactive"}
{"molecule": "CCCCOCN(C(=O)CCl)c1c(CC)cccc1CC", "outcome": "inactive"}
{"molecule": "CCNP(=S)(OC)O/C(C)=C/C(=O)OC(C)C", "note": "(stereo unspecified)", "outcome": "inactive"}
{"molecule": "OC(c1ccc(Cl)cc1)(c1ccc(Cl)cc1)C(Cl)(Cl)Cl", "AC50": "30.2 µM (active)"}
{"molecule": "CC(C)N1C(=O)N(c2ccccc2)CSC1=NC(C)(C)C", "AC50": "27.8 µM (active)"}
{"molecule": "C=C(C)CN(CC)c1c([N+](=O)[O-])cc(C(F)(F)F)cc1[N+](=O)[O-]", "AC50": "5.45 µM (active)"}
{"molecule": "N#Cc1c[nH]cc1-c1cccc2c1OC(F)(F)O2", "outcome": "inactive"}
{"molecule": "O=C1C2CC=CCC2C(=O)N1SC(Cl)(Cl)Cl", "note": "(stereo unspecified)", "AC50": "36 µM (active)"}
{"molecule": "COc1ccc(-c2ccccc2)cc1NNC(=O)OC(C)C", "AC50": "50 µM (active)"}
{"molecule": "CCOc1nc(F)cc2nc(S(=O)(=O)Nc3c(Cl)cccc3Cl)nn12", "outcome": "inactive"}
{"molecule": "CC(C)=CC1C(C(=O)OCc2coc(Cc3ccccc3)c2)C1(C)C", "note": "(stereo unspecified)", "outcome": "inactive"}
{"molecule": "Clc1cccc(C(Cl)(Cl)Cl)n1", "outcome": "inactive"}
{"molecule": "CCN(CC)c1nc(C)cc(OP(=S)(OC)OC)n1", "outcome": "inactive"}
